{"source": "PubChem BioAssay (NCATS)", "note": "Records with an inconclusive call do not appear. Values without a mark were called inactive. The call rests on the fitted dose curve; in most records, active means well fitted inhibition curve with a large enough effect; inconclusive means small, poorly fitted or top-dose-only effect; inactive means flat fitted curve, though single readings scatter. On the % scale 0 is the no-effect control and ±100 the full control effect."}
{"biological_target": "Calcium and integrin-binding protein 1 (Homo sapiens) (UniProt Q99828)", "sequence (Q99828 whole entry, looked up)": "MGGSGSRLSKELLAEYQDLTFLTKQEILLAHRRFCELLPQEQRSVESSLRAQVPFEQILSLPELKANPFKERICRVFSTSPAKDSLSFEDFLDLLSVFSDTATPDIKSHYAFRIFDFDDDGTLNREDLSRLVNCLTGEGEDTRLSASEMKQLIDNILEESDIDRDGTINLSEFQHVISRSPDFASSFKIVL", "assay": "Primary qHTS for Identification of Calcium Integrin Binding Protein 1 (CIB1) Competitor (AID 1508620); further: top concentration of the series differs between compounds", "conditions": "CIB1-GST / FITC-alphaIIb peptide fluorescence polarization; series mostly up to 57.7 µM; activity change, negative = inhibition: at the top concentration", "procedure,_shortened": "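Fluorescence polarization competition: GST-tagged CIB1 (1 uM final) preincubated with compound 15 min at room temperature, then FITC-labelled alphaIIb peptide (100 nM final) added. After 15 min at room temperature, polarization read at Ex 480/Em 540.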"}
{"smiles": "NC[C@@H]1O[C@@H](O[C@@H]2[C@@H](O[C@@H]3O[C@H](CO)[C@@H](O)[C@H]3O)[C@H](O)[C@@H](N)C[C@H]2N)[C@@H](N)[C@H](O)[C@H]1O", "activity change, negative = inhibition": "1.86% [at 30.2 µM]"}
{"smiles": "COc1cc(/C=C/C(=O)O[C@@H]2C[C@@](O)(C(=O)O)C[C@@H](O)[C@@H]2O)ccc1O", "activity change, negative = inhibition": "1.52%"}
{"smiles": "COc1cc(/C=C/C(=O)O[C@@H]2C[C@](O)(C(=O)O)C[C@@H](O)[C@H]2O)ccc1O", "activity change, negative = inhibition": "1.65%"}
{"smiles": "CC(=O)/C=C/C1C(C)CC(O[C@@H]2O[C@H](CO)[C@@H](O)[C@H](O)[C@H]2O)CC1(C)C", "note": "(stereo partly drawn)", "activity change, negative = inhibition": "1.52%"}
{"smiles": "CC(CC(C)O[C@@H]1O[C@H](CO)[C@@H](O)[C@H](O)[C@H]1O)OC(=O)/C=C/c1ccc(O)cc1", "note": "(stereo partly drawn)", "activity change, negative = inhibition": "3.09%"}
{"smiles": "O=S(=O)(O)c1ccc(Nc2ncnc3c2ncn3[C@@H]2O[C@H](CO)[C@@H](O)[C@H]2O)cc1", "activity change, negative = inhibition": "4.67% [at 114 µM]"}
{"smiles": "COC(=O)C[C@@H]1C(C(=O)O)=CO[C@@H](O[C@@H]2O[C@H](CO)[C@@H](O)[C@H](O)[C@H]2O)/C1=C\\COC(=O)/C=C/c1ccc(O)c(OC)c1", "activity change, negative = inhibition": "-0.414% [at 30.2 µM]"}
{"smiles": "CC(C)c1ccc2c(c1)C(=O)CC1C(C)(C(=O)O)CCCC21C", "note": "(stereo not drawn)", "activity change, negative = inhibition": "-4.08%"}
{"smiles": "O=C(O)Cc1cn([C@@H]2O[C@H](CO)[C@@H](O)[C@H](O)[C@H]2O[C@@H]2O[C@H](CO)[C@@H](O)[C@H](O)[C@H]2O)c2ccccc12", "activity change, negative = inhibition": "0.513%"}
{"smiles": "O=C(O)C[C@H]1CCC(=O)[C@@H]1C/C=C\\CCO", "activity change, negative = inhibition": "-3.3% [at 114 µM]"}
{"smiles": "CC1OC(OC2C(OC(=O)[C@]34CCC(C)(C)C[C@H]3C3=CCC5[C@@]6(C)CC[C@H](OC7OC(C(=O)O)C(O)C(O)C7O)C(C)(C)C6CC[C@@]5(C)[C@]3(C)CC4O)OC(CO)C2O)C(O)C(O)C1OC1OCC(O)C(O)C1O", "note": "(stereo partly drawn)", "activity change, negative = inhibition": "1.31% [at 30.2 µM]"}
{"smiles": "C/C(=C\\C1CCC(C)C2CCC3(C)OC123)C(=O)O", "note": "(stereo not drawn)", "activity change, negative = inhibition": "0.986% [at 114 µM]"}
{"smiles": "C=C1C2(C)CC3C4(C)OC(C5OC56C4=CC(=O)OC6(C)C)C3(C)C13C(=O)OC(C)C3(O)C2=O", "note": "(stereo not drawn)", "activity change, negative = inhibition": "-13%"}
{"smiles": "CC1=C(CO)CC(C(C)C2CCC3C4CC=C5CC(OC6OC(COC7OC(CO)C(O)C(O)C7O)C(O)C(O)C6O)CC(O)C5(C)C4CCC23C)OC1=O", "note": "(stereo not drawn)", "activity change, negative = inhibition": "-1.01% [at 30.2 µM]"}
{"smiles": "O=C(O)c1cc(O[C@@H]2O[C@H](CO)[C@@H](O)[C@H](O)[C@H]2O)ccc1O", "activity change, negative = inhibition": "-5.36%"}
{"smiles": "Cc1noc2c1-c1ccccc1C(c1ccc(Cl)cc1)=N[C@H]2CC(N)=O", "activity change, negative = inhibition": "3.31% [at 114 µM]"}
{"smiles": "CC(/C=C/C=C(\\C)C(=O)O[C@@H]1O[C@H](CO[C@@H]2O[C@H](CO)[C@@H](O)[C@H](O)[C@H]2O)[C@@H](O)[C@H](O)[C@H]1O)=C\\C=C\\C=C(C)\\C=C\\C=C(/C)C(=O)O[C@@H]1C[C@](O)(C(=O)O)C[C@@H](O)[C@H]1OC(=O)/C=C/c1ccc(O)c(O)c1", "activity change, negative = inhibition": "-5.75% [at 30.2 µM]"}
{"smiles": "C=C(CCO)C(=O)OCC1OCC(OC(=O)C(=C)CCO[C@@H]2O[C@H](COC(=O)C(=C)CCO[C@@H]3O[C@H](CO)[C@@H](O)[C@H](O)[C@H]3O)[C@@H](O)[C@H](O)[C@H]2O)C(O)C1O", "note": "(stereo partly drawn)", "activity change, negative = inhibition": "2.02% [at 30.2 µM]"}
{"smiles": "C=C(C(=O)O)C1CC(OC(=O)CC(C)CC)C2(C)CCCC(=C)C2C1", "note": "(stereo not drawn)", "activity change, negative = inhibition": "-7.17%"}
{"smiles": "CC1=CC(=O)C(=C(C)C)CC2C(C)(O)CCC12O", "note": "(stereo not drawn)", "activity change, negative = inhibition": "-0.775% [at 114 µM]"}
{"smiles": "COC(=O)C(CC1(O)c2ccccc2N2C(=O)C(C)(C)N(O)C21)n1cnc2ccccc2c1=O", "note": "(stereo not drawn)", "activity change, negative = inhibition": "-2.34%"}
{"smiles": "C=CCC1=C[C@]2(OC)[C@H](C)[C@@H](c3ccc(OC)c(OC)c3)O[C@]2(OC)CC1=O", "activity change, negative = inhibition": "0.0437%"}
{"smiles": "COc1cc2c(cc1O)C(c1ccc(O)cc1)C(C)C(C)C2", "note": "(stereo not drawn)", "activity change, negative = inhibition": "-5.89% [at 114 µM]"}
{"smiles": "COC(=O)C1=CO[C@@H](O[C@@H]2O[C@H](CO)[C@@H](O)[C@H](O)[C@H]2O)[C@H]2[C@@H]1[C@H](O)C[C@]2(C)O", "activity change, negative = inhibition": "-2.6%"}
{"smiles": "CC1(C)CC[C@]2(C(=O)O)CC[C@]3(C)C(=CCC4[C@@]5(C)C(=O)C[C@H](O)[C@@](C)(CO)C5CC[C@]43C)[C@@H]2C1", "note": "(stereo partly drawn)", "activity change, negative = inhibition": "5.34%"}
{"smiles": "CC(CCc1ccc(O)cc1)O[C@@H]1O[C@H](CO[C@@H]2OC(CO)[C@H](O)[C@H]2O)[C@@H](O)[C@H](O)[C@H]1O", "note": "(stereo partly drawn)", "activity change, negative = inhibition": "2.36%"}
{"smiles": "Cn1cc(Nc2cnccc2C(=O)O)c2cccnc21", "activity change, negative = inhibition": "-2.75% [at 114 µM]"}
{"smiles": "C/C=C1/[C@H](O[C@@H]2O[C@H](CO)[C@@H](O)[C@H](O)[C@H]2O)OC=C(C(=O)OC)[C@H]1CC(=O)OCCc1ccc(OC(=O)C[C@@H]2C(C(=O)OC)=CO[C@@H](O[C@@H]3O[C@H](CO)[C@@H](O)[C@H](O)[C@H]3O)/C2=C/C)cc1", "activity change, negative = inhibition": "1.67% [at 30.2 µM]"}
{"smiles": "CC(=O)[C@@H]1C[C@H](C(C)(C)O[C@@H]2O[C@H](CO)[C@@H](O)[C@H](O)[C@H]2O)CC[C@@]2(CO)OC(=O)C[C@@H]12", "activity change, negative = inhibition": "3.72%"}
{"smiles": "C/C=C(/C)C(=O)OC1C(OC(C)=O)C23C(O)OC4(CCC5C6(C)CCC(OC7OC(C(=O)O)C(O)C(OC8OC(CO)C(O)C(O)C8OC8OC(C)C(O)C(O)C8OC8OCC(O)C(O)C8O)C7OC7OC(CO)C(O)C(O)C7O)C(C)(C)C6CCC5(C)C4(C)CC2OC(C)=O)C3CC1(C)C", "note": "(stereo not drawn)", "activity change, negative = inhibition": "3.17% [at 12.4 µM]"}
{"smiles": "CCCO[C@@H]1O[C@H](CO)[C@@H](O)[C@H](O)[C@H]1O[C@@H]1OC[C@@H](O)[C@H](O)[C@H]1O", "activity change, negative = inhibition": "4.37%"}
{"smiles": "CC(=O)OC1C(O)/C(C)=C\\C2C(OC(=O)c3ccccc3)C(C)CC2(OC(C)=O)C(OC(C)=O)C(C)/C=C/C(C)(C)C1OC(C)=O", "note": "(stereo not drawn)", "activity change, negative = inhibition": "-0.416% [at 30.2 µM]"}
{"smiles": "OC[C@H]1O[C@@H](OCc2ccccc2)[C@H](O)[C@@H](O)[C@@H]1O", "activity change, negative = inhibition": "-0.0502% [at 114 µM]"}
{"smiles": "O=C(CCc1ccccc1)c1c(O)c([C@@H]2O[C@H](CO)[C@@H](O)[C@H](O)[C@H]2O)c(O)c([C@@H]2O[C@H](CO)[C@@H](O)[C@H](O)[C@H]2O)c1O", "activity change, negative = inhibition": "-3.62% [at 30.2 µM]"}
{"smiles": "CC(C)(O)C(O)C(=O)OCc1ccc(O[C@@H]2O[C@H](CO)[C@@H](O)[C@H](O)[C@H]2O)cc1", "note": "(stereo partly drawn)", "activity change, negative = inhibition": "3.26%"}
{"smiles": "C/C=C(\\C)C(=O)OCC1OC(OCC2OC(OC3(CO)OC(CO)C(O)C3O)C(O)C(O)C2O)C(O)C(O)C1O", "note": "(stereo not drawn)", "activity change, negative = inhibition": "-2.98% [at 30.2 µM]"}
{"smiles": "CC(C)c1ccc2c(c1)[C@H](O)CC1[C@@](C)(C(=O)O)CCC[C@]21C", "note": "(stereo partly drawn)", "activity change, negative = inhibition": "0.0581%"}
{"smiles": "O=C1C(Cl)=C(N2CCOCC2)C(=O)N1c1ccc(Cl)c(Cl)c1", "activity change, negative = inhibition": "-14.1%"}
